Experimental data reported in PubChem BioAssay (EPA / NIEHS).
Results filed as inconclusive are left out. Activity calls are given as the source filed them. How the source made its calls: active means hit-call score of the fitted dose curve at least 0.9, where 1 is the maximum; inconclusive means response in the unintended direction; inactive means score below 0.9.

Read-out: glucuronosyltransferase (UGT1A1), UGT1A1 (gene 54658)
Test: CLD_UGT1A1_6hr: CellzDirect (CLD) Gene Expression Assay for glucuronosyltransferase (UGT1A1) at 6 hours (AID 2283672)
Experimental: CLD_6hr is a cell-based, multiplexed-readout assay that uses hepatocyte, a human liver primary cell, with measurements taken at 6 hours after chemical dosing in a 96-well plate.CLD_UGT1A1_6hr is one of 16 assay component(s) measured or calculated from the CLD_6hr assay. It is designed to make measurements of mRNA induction, a form of inducible reporter, as detected with chemiluminescence signals by Quantitative Nuclease Protection Assay (qNPA) technology.Data from the assay component CLD_UGT1A1_6hr was analyzed at the endpoint, CLD_UGT1A1_6hr, in the positive analysis fitting direction relative to DMSO as the negative control and baseline of activity. Using a type of inducible reporter, gain-of-signal activity can be used to understand changes in the reporter gene as they relate to the gene UGT1A1. Furthermore, this assay endpoint can be referred to as a primary readout. To generalize the intended target to other relatable targets, this assay endpoint is annotated to the transferase intended target family, where subfamily is glucuronosyltransferase.
Human hepatocyte cultures were treated daily for two consecutive days with fresh dosing solutions containing appropriate concentrations of the 320 ToxCast chemicals (chemical identities were blinded to CellzDirect and other ToxCast collaborators), vehicle control (0.2% DMSO), and positive control inducers as summarized in Table 1. Due to the large number of treatment groups and chemicals examined, the ToxCast chemicals were divided into two groups (spanning two independent cultures of hepatocytes from separate donor preparations (Hu778: ToxCast plates 1 and 2; Hu776: ToxCast plates 3 and 4). Each preparation of human hepatocyte cultures was treated with respective vehicle control, medium only control, set of six positive controls/reference chemicals for the five hepatic receptor pathways, and a subset of eight of the ToxCast chemicals (indoxacarb, pyrithiobac-sodium, norflurazon, cyhalofop-butyl, methomyl, thiram, acetochlor, and propiconazole). These replicate data, coupled with internal replicates designed within the blinded ToxCast chemical library, provided additional data to evaluate interindividual differences between hepatocyte preparations and their potential impact on chemical profiles.Cell morphology and integrity were evaluated using phase-contrast microscopy as an indicator of hepatocyte cell health (Tyson & Green, 1987). Cultures for each treatment group (i.e., media, vehicle [0.2% DMSO], positive control inducers [multiple concentrations], and the ToxCast chemicals [multiple concentrations]) were observed and cell morphology was assessed relative to vehicle control cultures at each harvest time point (0, 6, 24, or 48 h). […] Images were evaluated at the conclusion of the study to assess changes in cell integrity and account for the effects of chemical exposure on uncharacteristic changes in concentration-dependent gene expression profiles. The results from these determinations of apparent cytotoxicity were annotated (yes/no) alongside the corresponding qNPA data for reference.At the conclusion of each treatment period, hepatocyte cultures (96-well) were washed with 1 volume of HBSS, lysed by addition of 25 ul ArrayPlate lysis buffer (HTG, Tucson, AZ), and 70 ul/well of Denaturation Oil, denatured by incubation at 95C for 10 min, and frozen at approximately -70C until analysis by nuclease protection assay (qNPA) (Roberts et al., 2007). For qNPA analysis, cell lysates were thawed at 50C for approximately 30 min, qNPA probes were added, and samples were incubated at 95C for 10 min to begin the detection process by denaturing the target RNA, dissociating the duplexes and secondary structure hybridization. At the conclusion of the hybridization period, S1 nuclease reagent was added to each sample to digest all nonprotected nucleotides at 50C for 60-90 min. […]

**Q.** `O=C(O)c1c(Cl)ccc2cc(Cl)cnc12` was tested. Which outcome did it give?
**A.** Its outcome is “inactive”.

**Q.** For `COCC(C)N(C(=O)CCl)c1c(C)csc1C` (stereo not given), which outcome is on record?
**A.** Its outcome is “inactive”.

**Q.** How did the outcome turn out when `O=P(O)(O)CCCl` was run?
**A.** Its outcome is “inactive”.

**Q.** How did the outcome turn out when `COP(=S)(OC)Oc1ccc([N+](=O)[O-])c(C)c1` was run?
**A.** The outcome was “inactive”.

**Q.** Which outcome does the source give for `CC1(C)CON(Cc2ccccc2Cl)C1=O` here?
**A.** Its outcome is “inactive”.

**Q.** With `CC1(C)C(C(=O)OC(C#N)c2cccc(Oc3ccccc3)c2)C1(C)C` (stereo not given) as the compound, how does the outcome read?
**A.** The outcome was “inactive”.

**Q.** `CC(C)N1C(=O)c2ccccc2NS1(=O)=O` was tested. Which outcome did it give?
**A.** Its outcome is “inactive”.

**Q.** Which outcome does the source give for `CS(=O)(=O)c1cc(C(F)(F)F)ccc1C(=O)c1cnoc1C1CC1` here?
**A.** Its outcome is “inactive”.

**Q.** How did the outcome turn out when `CCOP(=O)(OCC)Oc1nc(Cl)c(Cl)cc1Cl` was run?
**A.** Its outcome is “inactive”.

**Q.** Which outcome does the source give for `COC(=O)NC(=S)Nc1ccccc1NC(=S)NC(=O)OC` here?
**A.** Its outcome is “inactive”.

**Q.** How did the outcome turn out when `COc1ccc(-c2ccccc2)cc1NNC(=O)OC(C)C` was run?
**A.** The outcome was “inactive”.

**Q.** `CCOC(=O)C(C)OC(=O)c1cc(Oc2ccc(C(F)(F)F)cc2Cl)ccc1[N+](=O)[O-]` (stereo not given) was tested. Which outcome did it give?
**A.** The outcome was “inactive”.

**Q.** Which outcome does the source give for `Cc1nc(N(C)C)nc(OC(=O)N(C)C)c1C` here?
**A.** Its outcome is “inactive”.

**Q.** With `COC(=O)c1c(C(F)F)nc(C(F)(F)F)c(C2=NCCS2)c1CC(C)C` as the compound, how does the outcome read?
**A.** The outcome was “inactive”.

**Q.** Which outcome does the source give for `CC1(C)C(C=C(Cl)Cl)C1C(=O)OC(C#N)c1cccc(Oc2ccccc2)c1` (stereo not given) here?
**A.** The outcome was “inactive”.

**Q.** Which outcome does the source give for `Clc1nc(Cl)nc(Nc2ccccc2Cl)n1` here?
**A.** Its outcome is “inactive”.

**Q.** For `CCNP(=S)(OC)O/C(C)=C/C(=O)OC(C)C` (stereo not given), which outcome is on record?
**A.** Its outcome is “inactive”.

**Q.** With `CNC(=O)Oc1cccc2ccccc12` as the compound, how does the outcome read?
**A.** The outcome was “inactive”.

**Q.** Which outcome does the source give for `CC(C)C1(C)N=C(c2ncccc2C(=O)O)NC1=O` (stereo not given) here?
**A.** Its outcome is “inactive”.

**Q.** With `CCCN(CC)CC1COC2(CCC(C(C)(C)C)CC2)O1` (stereo not given) as the compound, how does the outcome read?
**A.** Its outcome is “inactive”.

**Q.** For `Cc1cc(C)nc(Nc2ccccc2)n1`, which outcome is on record?
**A.** The outcome was “inactive”.

**Q.** For `CCN(CC)c1nc(C)cc(OP(=S)(OC)OC)n1`, which outcome is on record?
**A.** The outcome was “inactive”.

**Q.** `CC(C)Nc1nc(Cl)nc(NC(C)C)n1` was tested. Which outcome did it give?
**A.** Its outcome is “inactive”.

**Q.** For `CCOc1cc(C(C)(C)C)ccc1C1COC(c2c(F)cccc2F)=N1` (stereo not given), which outcome is on record?
**A.** Its outcome is “inactive”.

**Q.** `Nc1cnn(-c2ccccc2)c(=O)c1Cl` was tested. Which outcome did it give?
**A.** Its outcome is “inactive”.

**Q.** For `CCC(C)n1c(=O)[nH]c(C)c(Br)c1=O` (stereo not given), which outcome is on record?
**A.** Its outcome is “inactive”.

**Q.** `CCOc1nc(F)cc2nc(S(=O)(=O)Nc3c(Cl)cccc3Cl)nn12` was tested. Which outcome did it give?
**A.** Its outcome is “inactive”.

**Q.** With `N#Cc1c(Cl)cccc1Cl` as the compound, how does the outcome read?
**A.** Its outcome is “inactive”.

**Q.** Which outcome does the source give for `COC(=O)N(C(=O)N1CO[C@@]2(C(=O)OC)Cc3cc(Cl)ccc3C2=N1)c1ccc(OC(F)(F)F)cc1` here?
**A.** The outcome was “inactive”.

**Q.** For `COCc1cnc(C2=NC(C)(C(C)C)C(=O)N2)c(C(=O)O)c1` (stereo not given), which outcome is on record?
**A.** The outcome was “inactive”.

**Q.** With `CCOP(=S)(OCC)Oc1nc(Cl)n(C(C)C)n1` as the compound, how does the outcome read?
**A.** The outcome was “inactive”.

**Q.** Which outcome does the source give for `CCNC(=O)NC(=O)C(C#N)=NOC` here?
**A.** Its outcome is “inactive”.

**Q.** With `N#Cc1c[nH]cc1-c1cccc2c1OC(F)(F)O2` as the compound, how does the outcome read?
**A.** Its outcome is “inactive”.

**Q.** `OC(c1ccc(Cl)cc1)(c1ccc(Cl)cc1)C(Cl)(Cl)Cl` was tested. Which outcome did it give?
**A.** The outcome was “inactive”.

**Q.** How did the outcome turn out when `CCN(CC)C(=O)C(C)Oc1cccc2ccccc12` (stereo not given) was run?
**A.** Its outcome is “inactive”.

**Q.** Which outcome does the source give for `CCSC(=O)N1CCCCCC1` here?
**A.** Its outcome is “inactive”.

**Q.** With `COCC(=O)N(c1c(C)cccc1C)C(C)C(=O)OC` (stereo not given) as the compound, how does the outcome read?
**A.** The outcome was “inactive”.

**Q.** Which outcome does the source give for `O=c1n(Cl)c(=O)n(Cl)c(=O)n1Cl` here?
**A.** Its outcome is “inactive”.

**Q.** For `CC(C)N1C(=O)N(c2ccccc2)CSC1=NC(C)(C)C`, which outcome is on record?
**A.** Its outcome is “inactive”.

**Q.** `CSC(=O)c1c(C(F)F)nc(C(F)(F)F)c(C(=O)SC)c1CC(C)C` was tested. Which outcome did it give?
**A.** The outcome was “inactive”.
